# Test results reported in PubChem BioAssay AID1533 (PCMD, 2009).
# The campaign covered roughly 160,000 compounds. About 45 (0.03%) were called active. No stated cut-off is given here; in the data, active means inhibition mostly above about 34% (no sharp cut-off); inconclusive means no clear call, values can overlap the other calls; inactive means mostly below about 22%. Only a selection was taken, and actives are over-represented in it overall.
# Target: dTDP-4-dehydrorhamnose reductase (Mycobacterium tuberculosis (strain ATCC 25618 / H37Rv)) + dTDP-4-dehydrorhamnose 3,5-epimerase (Mycobacterium tuberculosis (strain ATCC 25618 / H37Rv)) (UniProt P9WH09+P9WH11)
# Assay: M. tuberculosis RmlC/RmlD coupled enzyme inhibitors, primary screen, biochemical, compound mixtures, 384-well, from 1536-well plates (AID 1533)
# Details: RmlC+RmlD coupled enzyme assay, percent inhibition, primary screen in compound mixtures, stronger effect = higher value
# [1] = measured here: mean retest inhibition, at 5.5 µM
# Chain of dTDP-4-dehydrorhamnose reductase (Mycobacterium tuberculosis (strain ATCC 25618 / H37Rv)) + dTDP-4-dehydrorhamnose 3,5-epimerase (Mycobacterium tuberculosis (strain ATCC 25618 / H37Rv)) (P9WH09 whole entry, looked up): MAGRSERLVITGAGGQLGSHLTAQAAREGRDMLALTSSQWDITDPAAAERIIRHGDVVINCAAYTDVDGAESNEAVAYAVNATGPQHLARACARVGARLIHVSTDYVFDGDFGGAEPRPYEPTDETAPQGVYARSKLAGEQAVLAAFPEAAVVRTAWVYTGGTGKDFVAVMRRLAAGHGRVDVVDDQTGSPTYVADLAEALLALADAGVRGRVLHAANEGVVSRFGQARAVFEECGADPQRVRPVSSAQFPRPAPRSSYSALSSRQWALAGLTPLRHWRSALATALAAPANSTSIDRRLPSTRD
# Chain of dTDP-4-dehydrorhamnose reductase (Mycobacterium tuberculosis (strain ATCC 25618 / H37Rv)) + dTDP-4-dehydrorhamnose 3,5-epimerase (Mycobacterium tuberculosis (strain ATCC 25618 / H37Rv)) (P9WH11 whole entry, looked up): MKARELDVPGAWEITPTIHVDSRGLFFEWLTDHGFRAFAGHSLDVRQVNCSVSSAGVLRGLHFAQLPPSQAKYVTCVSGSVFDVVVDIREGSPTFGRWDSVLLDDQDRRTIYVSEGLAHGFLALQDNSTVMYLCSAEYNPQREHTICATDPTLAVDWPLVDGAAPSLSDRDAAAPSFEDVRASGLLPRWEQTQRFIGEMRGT
SMILES,inhibition (at 3.6 µM),inhibition [1] [%]
O=C(NC1C2CC3CC(C2)CC1C3)c1ccc(N2CCNCC2)c([N+](=O)[O-])c1 (configuration not stated),-17.8% (inactive),–
O=C(NCc1cccnc1)C(=O)Nc1nc(-c2ccccc2)cs1,-5.87% (inactive),–
CC(=O)N1N=C(c2ccncc2)OC1(Cc1ccccc1)Cc1ccccc1,9.53% (inactive),–
CC(=O)c1sc(NC(=O)C2=NN(c3ccccc3)C(=O)CC2)nc1C,-9.61% (inactive),–
Cc1ccc(OCC(=O)Nc2nnc(-c3ccco3)s2)cc1,-5.61% (inactive),–
CN(C)C(=O)c1nc2ccc(Cl)cn2c1CNCc1cccc(OC(F)(F)F)c1,10.5% (inactive),–
O=c1ccnc(Nc2ccc(Cl)cc2)[nH]1,6.37% (inactive),–
CCC/C(C)=N\Nc1nc2c(c(=O)n(C)c(=O)n2C)n1C,-3.15% (inactive),–
Cc1c(C)c(C)c2[nH]c(=S)[nH]c2c1C,4.61% (inactive),–
Fc1cccc2ncnc(OCc3ccccc3)c12,3.36% (inactive),–
CN(C)CCOc1cccc(Br)c1,11.8% (inactive),–
O=C(Nc1nc2ccc([N+](=O)[O-])cc2s1)c1ccncc1,8.08% (inactive),–
Cn1cc(S(=O)(=O)NC(c2ccccc2)c2ccccc2)c(=O)n(C)c1=O,-1% (inactive),–
N#CC1=C(N)Oc2c(ccc3cccnc23)C1c1ccncc1 (configuration not stated),4.04% (inactive),–
O=C(Nc1ccccc1F)c1ccc(Cn2cc(Br)cn2)cc1,-3.16% (inactive),–
O=[N+]([O-])/C(N=Nc1ccccc1)=N\Nc1ccccc1,-9.57% (inactive),–
COc1ccc2[nH]c(C(=O)Nc3ccccc3Cl)cc2c1,-0.28% (inactive),–
CCn1c2ccccc2c2cc(NC(=O)Nc3ccc([N+](=O)[O-])cc3C)ccc21,14.1% (inactive),–
Oc1oc(-c2ccccc2Br)nc1/C=N/c1ccccn1,2.05% (inactive),–
CC(C)(C)NC(=O)/C(=C/c1cccnc1)NC(=O)c1ccco1,-0.65% (inactive),–
Cc1ccc(S(=O)(=O)N(C)CC(=O)OCC(=O)Nc2ccccc2)cc1,13.5% (inactive),–
N/C(=N\OC(=O)CCCC(=O)O)c1ncc(C(F)(F)F)cc1Cl,2.53% (inactive),–
C=CCNC(=S)N1CCc2[nH]c3ccccc3c2C1,-7.26% (inactive),–
CC(NC(=S)Nc1ccccc1)C(c1cccs1)N1CCOCC1 (configuration not stated),3.55% (inactive),–

SMILES,inhibition (at 3.6 µM),inhibition [1] [%]
COc1ccc(CNC(=O)C(Cc2ccccc2)n2cccc2)cc1 (configuration not stated),6.07% (inactive),–
O=C(c1ccc(=O)oc1)N1CCC(C(O)(c2ccccc2)c2ccccc2)CC1,7.4% (inactive),–
O=S(=O)(NCc1ccco1)c1cnc(Cl)c(Cl)c1,11.4% (inactive),–
CCOC(=O)COc1nc(C)cc(C(F)(F)F)c1C#N,2.06% (inactive),–
OCC1(Cc2ccccc2C(F)(F)F)CCN(Cc2ccncc2)CC1,9.49% (inactive),–
Cn1c(SCC(=O)c2ccc(F)cc2)nnc1-c1ccccn1,-3.85% (inactive),–
CCC1CCCCN1C(=O)CSc1nc2c(c(=O)n(C)c(=O)n2C)n1C (configuration not stated),-9.61% (inactive),–
O=C(Cc1ccccc1Cl)N1CCN(c2ccccn2)CC1,-5.39% (inactive),–
O=C(CCS(=O)(=O)c1ccccc1Cl)Nc1ccc(S(=O)(=O)Nc2ncccn2)cc1,10% (inactive),–
Cn1nc(C(C)(C)C)c([N+](=O)[O-])c1C(N)=O,11.8% (inactive),–
Cc1nc2ccc(NC(=S)N3CCC(C)CC3)cc2nc1C,12.1% (inactive),–
CCOC(=O)c1ccc(S(=O)(=O)N(CCO)Cc2cc3cc(OC)c(OC)cc3[nH]c2=O)cc1,-8.54% (inactive),–
Cc1ccc(CSc2nc3[nH]ncc3c(=O)[nH]2)cc1,65.1% (inactive),4.96
O=C1/C(=C/c2cccs2)SC(=S)N1C1CCS(=O)(=O)C1 (configuration not stated),1.03% (inactive),–
CCC(C)NC(=O)C1c2ccccc2Oc2ccccc21 (configuration not stated),10.6% (inactive),–
CC(=O)Nc1ccc(NC(=O)CSc2nnc(COc3ccccc3C)n2CC2CCCO2)cc1 (configuration not stated),7.46% (inactive),–
O=S(=O)(Nc1ccc(OC(F)(F)F)cc1)c1cccc2nonc12,4.95% (inactive),–
N#C/C(=C(\O)C(F)(F)F)c1nnc2n1CCCCC2,31.1% (inactive),-1.52
CSc1ccccc1NC(=O)CN(C)CC(=O)Nc1cccc(Br)c1,6.55% (inactive),–
COc1ccc(OCC(O)CNCCNc2nccc(C(F)(F)F)n2)cc1 (configuration not stated),42.7% (inactive),10.5
CC1CC1C(=O)OCC(=O)c1c(N)n(C)c(=O)n(C)c1=O (configuration not stated),-8.03% (inactive),–
Cc1cc(C)c(NC(=O)CN2C(=O)NC(Cc3ccccc3)C2=O)c(C)c1 (configuration not stated),43.2% (inactive),7.39
Cn1c(SCC(=O)Nc2ccc(Cl)cc2)nc(O)cc1=O,3.67% (inactive),–
COc1cccc(C(=O)n2ccc(-c3cccs3)n2)c1,2.94% (inactive),–
